Measured values from PubChem BioAssay AID624354 (Sanford-Burnham Center for Chemical Genomics, 2012).
Screen size: about 360,000 compounds; about 3,800 (1.1%) were called active. The full list was thinned out, with actives kept by preference. A number with no mark means an inactive call.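 The calls were made as follows: active = compounds causing at least 50% loss of cell viability in the single-dose screen, relative to plate controls; inactive = the rest.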

assay: viability loss with TRAIL in NB7+C8 cells, primary screen, TRAIL sensitizer project, cell-based, ATPlite luminescence (AID 624354); details: at 10 µM, active compounds read high

Row | SMILES | inhibition (viability loss, TRAIL sensitization)
1 | COc1ccc(C2c3c(C)nn(-c4ccccc4)c3NC(=O)N2c2ccccc2)cc1 (stereo not given) | -5.29%
2 | COc1cccc2cc(/C(C)=N/NC(=O)c3ccco3)oc12 | 4.04%
3 | CCCn1nc(Oc2nc(NC(C)C)nc(N(C)C)n2)ccc1=O | -7.89%
4 | Cc1ccccc1C1CC(c2cccs2)=NN1S(C)(=O)=O (stereo not given) | 1.64%
5 | CCC(C(=O)Nc1c(C)cccc1C)n1c(-c2cc(C)cs2)nc2ccccc21 (stereo not given) | 9.25%
6 | Cc1ccc(CNC(=O)Cn2cnc3c(NCc4ccccc4)ncnc32)o1 | 20.3%
7 | O=[N+]([O-])c1cccc(C=NN=Cc2ccccc2O)c1 | 11%
8 | O=C(CCl)Nc1ccc(Sc2ccc(NC(=O)CCl)cc2)cc1 | 51.1% (active)
9 | CCCCc1nc(NCc2ccccc2)c(C#N)c2c1CCCC2 | 4.11%
10 | Cc1cc([N+](=O)[O-])ccc1NCc1cccc([N+](=O)[O-])c1 | 0.71%
11 | CCSCc1nc(N)nc(NCCc2ccccc2)n1 | -10.6%
12 | O=C(Nc1cccc(F)c1)N1C2CCC1CC(O)(c1cccnc1)C2 (stereo not given) | -0.997%
13 | CC1CCc2c(sc3c2C2=NS(=O)(=O)CCN2C=N3)C1 (stereo not given) | -12.9%
14 | Cc1nn(CC(=O)NCCc2ccccc2)c(=O)c2cc3occc3n12 | -1.06%
15 | Cc1ccc2nc(-c3ccncc3)cc(C(=O)Nc3ccc(OC(F)F)cc3)c2c1 | 14.5%
16 | COc1cc(SC)ccc1C(=O)Nc1nc(C)cs1 | 92.9% (active)
17 | CC(C#N)OC(=O)c1cccnc1SCC(=O)Nc1ccc2c(c1)OCO2 (stereo not given) | 4.56%
18 | COC(=O)C[C@@H]1C=C[C@@H](NS(=O)(=O)c2cccc(OC)c2)[C@@H](CO)O1 | 4.54%
19 | CC(C)n1cnc2c(NCc3ccccc3)cc(OCC3CCN(C)CC3)cc21 | 54.6% (active)
20 | CCC(C)c1ccc(O)c(/C=N/O)c1 (stereo not given) | 51% (active)

Row | SMILES | inhibition (viability loss, TRAIL sensitization)
21 | COc1ccc(C(=O)Nc2ccccc2C(=O)N/N=C/c2ccc(O)c(OC)c2)cc1 | 95.8% (active)
22 | Cn1c(=O)c2c(ncn2CC(COCc2ccccc2Cl)OCc2ccccc2Cl)n(C)c1=O (stereo not given) | -6.46%
23 | CC1CCCC(NC(=O)c2cc(-c3ccncc3)nc3ccccc23)C1C (stereo not given) | 11.9%
24 | COc1cc(-c2nc(S(=O)(=O)c3ccc(Cl)cc3)c(N(C)C)o2)cc(OC)c1OC | -2.14%
25 | O=C(c1cccs1)N1C[C@H](n2cc(C3CC3)nn2)[C@@H](O)C[C@@H]1c1ccccc1 | -1.93%
26 | CC1(C(=O)NS(=O)(=O)C2CC2)CCCN(C(=O)CSc2ccccc2)C1 (stereo not given) | -10.3%
27 | NC(=O)COc1ccc(NC(=O)c2ccccc2-c2ccccc2)cc1 | -7.08%
28 | Nc1nc2ncccn2c1-c1ccccc1 | -21.7%
29 | O=C(CCNC(=O)c1ccc(Br)cc1)Nc1cccc(S(=O)(=O)N2CCCCC2)c1 | 5.98%
30 | O=CNc1cc(-c2ccc(C(=O)N3CCOCC3)cc2)cn2c(-c3ccc(F)cc3)cnc12 | 19.1%
31 | O=C(CN1CCCC1)Nc1sc2c(c1C(=O)Nc1ccccc1)CCCC2 | 20.1%
32 | CCOc1ccc2nc(C(=O)N3CCCC(C)C3)sc2c1 (stereo not given) | 31.9%
33 | COc1ccc(-c2cn3ccc(C)cc3n2)cc1 | 87.1% (active)
34 | CCCc1cc(=O)[nH]c(SCC(=O)c2c(N)n(CC(C)C)c(=O)n(C)c2=O)n1 | 84.5% (active)
35 | CC(=O)[C@@]12O[C@@H]1C[C@H]1[C@@H]3CC[C@H]4C[C@@H](O)CC[C@]4(C)[C@H]3CC[C@@]12C | 0.527%
36 | N#CCCC(C#N)(c1cccnc1)N1CCOCC1 (stereo not given) | -12.1%
37 | Cc1ccc(C(=O)N/C(=C/c2ccco2)C(=O)NCCc2c[nH]c3ccccc23)cc1C | -2.25%
38 | Cn1nc(-c2ccccc2)c(CSc2cccc(Cl)c2)c1Cl | 6.33%
39 | COc1ccc(-c2nc3ccc(Br)cn3c2Cc2ccc(C)cc2)cc1OC | 3.92%
40 | COc1ccc(C2SCCN2S(=O)(=O)c2ccccc2)cc1OC (stereo not given) | 0.617%

Row | SMILES | inhibition (viability loss, TRAIL sensitization)
41 | COc1ccc(C(=O)/C=C/Nc2ccccn2)cc1 | 73.3% (active)
42 | COc1cccc(NC(=O)COC(=O)c2ccc3ccccc3n2)c1 | -11.3%
43 | CC(=O)OCC(C)n1c(=O)c2ccccc2n1C(C)=O (stereo not given) | -3.49%
44 | O=C(NNc1c2ccccc2nc2ccccc12)c1cc2ccccc2cc1O | 11.6%
45 | Cc1cccc(N(Cc2ccccc2)C(=O)c2cc(S(=O)(=O)N3CCOCC3)ccc2F)c1 | 19.9%
46 | Cc1ccc(S(=O)(=O)/N=C(\CN2CCOCC2)N2CCOCC2)cc1 | -0.117%
47 | CN(Cc1cccs1)C(=O)CN1C(=O)c2ccccc2S1(=O)=O | -16.6%
48 | Cc1cc(/C=C2/C(=N)N3C(=NC2=O)SN=C3S(C)(=O)=O)c(C)n1-c1ccccc1 | 72.2% (active)
49 | CCOc1ccc(Br)cc1S(=O)(=O)Nc1ccc(C(=O)OC(C)C(=O)N(C)c2ccccc2)cc1 (stereo not given) | 9.56%
50 | Cc1ccc(NC(=O)c2ccc(Oc3ncccn3)cc2)cc1 | 1.61%
51 | Cc1cnc(NC(=O)c2ccccn2)s1 | 56% (active)
52 | CS(=O)(=O)c1cccc(-c2ccc3nncn3c2)c1 | 1.26%
53 | Cc1ccc(-c2cn3cc([N+](=O)[O-])ccc3n2)cc1 | 56.8% (active)
54 | COc1ccc(C(=O)NC(Cc2ccc(OC(=O)c3ccc(OC)cc3)cc2)C(=O)O)cc1 (stereo not given) | 7.3%
55 | COc1ccc(C(N)c2csc(NC(=O)Nc3cccc(C(F)(F)F)c3)n2)cc1 (stereo not given) | 25.4%
56 | Cc1ccc(C(=O)NC(C)C(c2cccs2)N2CCOCC2)cc1C (stereo not given) | -23.4%
57 | CC1CCCCC1NC(=O)CCS(=O)(=O)c1ccc2c(c1)NC(=O)CO2 (stereo not given) | -18.2%
58 | CC(=O)c1sc(NC(=O)c2ccc(C)cc2)nc1C | 68.3% (active)
59 | COCCN(C(=O)CCC(=O)Nc1ccccn1)C(C(=O)NCCC(C)C)c1ccc(OC)cc1 (stereo not given) | -1.74%
60 | C=CCN(c1ccc(C(=O)Nc2cc(C)cc(C)c2)cc1)S(C)(=O)=O | -8.04%
